Data on 43 molecules can be found in PubChem BioAssay AID2234 (The Scripps Research Institute Molecular Screening Center, 2010).

Values joined by “and” are separate entries in the source; they are usually repeats but may differ in a detail not shown here. Equal entries are not always repeated. The whole screen tested about 320,000 compounds, of which about 480 (0.15%) were called active. Rule as the data show it: active = inhibition above about 33%; inactive = the rest. Only a selection was taken, and actives are over-represented in it overall. Some compounds were tested as several samples or in several runs, with calls that do not always agree.

Sequence of Lytic switch protein BZLF1 (Epstein-Barr virus (strain B95-8)) (P03206 whole entry, looked up): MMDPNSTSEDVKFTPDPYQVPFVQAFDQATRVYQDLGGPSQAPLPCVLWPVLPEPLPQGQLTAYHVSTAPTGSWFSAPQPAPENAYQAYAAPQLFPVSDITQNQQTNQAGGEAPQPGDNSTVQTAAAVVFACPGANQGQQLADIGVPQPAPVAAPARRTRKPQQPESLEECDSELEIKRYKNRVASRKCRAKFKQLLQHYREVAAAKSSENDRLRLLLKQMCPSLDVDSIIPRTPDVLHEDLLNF

This experiment concerns the target Lytic switch protein BZLF1 (Epstein-Barr virus (strain B95-8)) (UniProt P03206). Kind of experiment: Zta-DNA interaction blockers, Epstein-Barr virus – biochemical, fluorescence polarization, single concentration, counter-screen for EBNA-1 inhibitor project, primary screen (AID 2234). The following applies: ZTA-DNA binding, at 11 µM, stronger effect = higher value.
Turning to `CC(C)Oc1ccc(CN2CCC(n3nccc3NC(=O)c3cccnc3)CC2)cc1`, the inhibition is 6.96% (inactive).

With `CCCCNC(=O)C1(O)c2ccccc2NC(=O)N1c1ccc(Cl)cc1` (stereo not drawn), the inhibition was 2.71% (inactive).

In the case of `C=C(Cl)COC(=O)C1C2C=CC(C2)C1C(=O)O` (stereo not drawn), the inhibition was -6.87% (inactive).

On to `COC(=O)[C@H]1[C@H]2C[C@H]3c4[nH]c5ccccc5c4CCN3C[C@@H]2CC[C@@H]1O`, for which the inhibition was -2.53% (inactive) and 42.8% (active).

`CN(C)Cc1c(O)ccc2occ(C(O)c3ccccc3)c12` (stereo not drawn): the inhibition is -10.8% (inactive).

As to `COc1ccc(C2=NN(C(=O)c3ccccc3C(=O)O)C(c3ccccc3O)C2)cc1` (stereo not drawn), the inhibition is -14.4% (inactive).

As for `O=C(NC1CC1)C1=C[C@H](c2coc3ccccc3c2=O)C[C@H](OCCCCO)O1`, the inhibition is -2.42% (inactive).

With `COc1ccccc1-n1ccnc(SCC(=O)NC2CCCCC2)c1=O`, the inhibition was -6.9% (inactive).

With `O=C(CC(NCCN1CCOCC1)C(=O)O)Nc1cccc(Cl)c1` (stereo not drawn), the inhibition is 5.11% (inactive).

`O=S(=O)(Nc1ccc2nc(-c3ccco3)[nH]c2c1)c1ccccc1`: the inhibition is -14.9% (inactive).

With `CS(=O)(=O)Nc1cccc(C2=NN(C(=O)c3cccc(F)c3)C(c3cccs3)C2)c1` (stereo not drawn), the inhibition is -3.98% (inactive).

As for `Cc1cc(C(=O)OCC(=O)Nc2ccccc2Cl)c(C)o1`, the inhibition was -1% (inactive).

As to `CC(C)CNC(=O)C(=O)Nc1ccc(N(C)C)cc1`, the inhibition was -14.2% (inactive).

With `CCN(CC)c1ccc2oc(=O)c(C)nc2c1`, the inhibition was 112% (active).

`O=C(NC(=S)Nc1cccc(-c2ccc(CO)o2)c1)c1cccs1`: the inhibition was -14.3% (inactive).

For `Cc1oc(-c2ccccc2Cl)[n+]([O-])c1C`, the inhibition is 4.54% (inactive).

For `COc1ccc(N2CCN(CCNC(=O)CCN3C(=O)COc4ccccc43)CC2)cc1`, the inhibition is 3.46% (inactive).

In the case of `Cc1cc(/C=C2\SC(=Nc3ccc(N4CCOCC4)cc3)N(C)C2=O)c(C)n1-c1cccnc1`, the inhibition was -10.5% (inactive).

As for `Cc1ccc(C(=O)O)cc1-c1ccc(/C=C2\SC(=O)N(CC(=O)Nc3ccc4c(c3)OCO4)C2=O)o1`, the inhibition was 9.2% (inactive).

With `Cc1ccc(Cc2nnc(SCC(=O)Nc3ccccc3C)[nH]c2=O)cc1`, the inhibition was 0.83% (inactive).

Consider `CC(NC(=O)c1cccc2ccccc12)c1ccc2c(c1)CCCC2` (stereo not drawn), for which the inhibition is -9.25% (inactive).

On to `COc1ccc(N2CCN(C(=O)CN3C(=O)COc4ccccc43)CC2)cc1`, for which the inhibition is 49.2% (active).

In the case of `O=C(CCCC(=O)N(CC(=O)NC1CCCC1)Cc1ccccc1Cl)Nc1ccccn1`, the inhibition is 2.7% (inactive).

Regarding `Cn1nc(C(F)(F)F)cc1-c1ccc(/C=C(\C#N)C(=O)c2cccc(C(F)(F)F)c2)s1`, the inhibition is 9.6% (inactive).

Take `COC(=O)Nc1ccc(S(=O)(=O)N(C)CC(F)(F)C(F)F)cc1`: the inhibition is 9.51% (inactive).

Turning to `COc1ccc(C(=O)NC2CC2)cc1OC1CCN(C/C=C/c2ccccc2)CC1`, the inhibition was -17.4% (inactive).

With `CC(=O)c1sc(NC(=O)CCN2C(=O)C3CC=CCC3C2=O)nc1-c1ccccc1` (stereo not drawn), the inhibition was 0.93% (inactive).

`COC(=O)c1cc(N2CCNCC2)nc2ccccc12`: the inhibition is 5.41% (inactive).

As for `CCN(CC)S(=O)(=O)c1ccc(C(=O)N2CCN(C3=NS(=O)(=O)c4ccccc43)CC2)cc1`, the inhibition is -8.64% (inactive).

As to `O=C(CNS(=O)(=O)c1ccc2ccccc2c1)Nc1ccc(F)c(F)c1F`, the inhibition is 15.3% (inactive).

In the case of `COC(=O)c1ccccc1NC(=O)C1CCN(C(=O)N2CCOc3ccccc32)CC1`, the inhibition is -14.3% (inactive).

For the molecule `O=C(O)c1cc(S(=O)(=O)N(Cc2ccccc2)c2ccccc2)ccc1Cl`, the inhibition was -1.08% (inactive).

On to `CCN1CCN(CCNC(=O)c2ccc(/C=C3/Sc4ccccc4N(Cc4cccc(C)c4)C3=O)cc2)CC1`, for which the inhibition was 56.8% (active).

For `COC(=O)c1c(-c2ccsc2)oc2ccc(-c3cc(OC)c(OC)c(OC)c3)cc12`, the inhibition was -1.27% (inactive).

With `COc1cccc(NC(=O)CN2CCN(CC(=O)Nc3ccccc3Cl)CC2)c1`, the inhibition is 4.73% (inactive).

`Cc1cc(OC(=O)c2ccccc2Cl)ccc1N1C(=O)CCC1=O`: the inhibition was -5.62% (inactive).

As for `C=CCn1c(SCC(=O)NC(=O)Cc2ccccc2)nc2ccccc2c1=O`, the inhibition is -2.81% (inactive).

As to `O=C(Cn1c(-c2ccc(Cl)cc2)noc1=O)N1CCN(c2ccccc2F)CC1`, the inhibition is -6.32% (inactive).

For the molecule `COc1ccc(N2CC(NS(=O)(=O)c3ccc4ccccc4c3)CC2=O)cc1` (stereo not drawn), the inhibition was -13.8% (inactive).

Turning to `CC(=O)Nc1c2c(nn1-c1ccc(C)cc1C)CS(=O)C2` (stereo not drawn), the inhibition was -22.1% (inactive).

In the case of `CN(C)Cc1ccccc1C1(O)c2ccccc2CSc2ccccc21` (stereo not drawn), the inhibition is -3.19% (inactive).

Turning to `CC1(c2nnc(-c3ccncc3)o2)CC(c2cccnc2)=NO1` (stereo not drawn), the inhibition was -4.98% (inactive).

Turning to `COc1ccccc1CNC(=O)C1Cc2ccccc2C(=O)O1` (stereo not drawn), the inhibition was -9.61% (inactive).
